Reference: PubChem BioAssay (NCI)
Values joined by “and” are separate entries in the source; they are usually repeats but may differ in a detail not shown here. Identical values can stand only once. The panel holds about 79,000 compounds, 15% with a hit somewhere; the sample as a whole holds those more often. A number with no mark means an inactive call. Active and inactive are the calls of the source. Cut-off read from the data, not from the text of the source: active = growth inhibition above about 70%; inactive = the rest.

Tests used:
[1] = NCI Yeast Anticancer Drug Screen. Data for the rad50 strain (AID 155);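 note: 0% = growth of vehicle-only cultures of the same strain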; settings: S. cerevisiae rad50 strain growth inhibition, active compounds read high; at 50.0 µM unless noted
In short: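 Growth of the mutant yeast was measured after compound exposure and referenced to vehicle-treated cultures.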

[2] = NCI Yeast Anticancer Drug Screen. Data for the mec2-1 strain (AID 157); settings: S. cerevisiae mec2-1 strain, active compounds read high; at 50.0 µM unless noted
In short: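 Mutant yeast (mec2-1) grown with compound; growth inhibition relative to vehicle control reported.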

[3] = NCI Yeast Anticancer Drug Screen. Data for the sgs1 mgt1 strain (AID 161);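 note: 0% = growth of cultures given vehicle only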; settings: S. cerevisiae sgs1 mgt1 strain, active compounds read high; at 50.0 µM unless noted
In short: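 Yeast cells carrying a defined DNA-repair defect were exposed to test compounds. Growth inhibition was measured relative to vehicle-treated controls.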

[4] = NCI Yeast Anticancer Drug Screen. Data for the cln2 rad14 strain (AID 165);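 note: 0% = growth equal to vehicle treated cultures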; settings: S. cerevisiae cln2 rad14 strain, active compounds read high; at 50.0 µM unless noted
In short: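 Readout is yeast growth inhibition versus vehicle-treated controls, using a strain with cln2 and rad14 alterations exposed to compound.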

[5] = NCI Yeast Anticancer Drug Screen. Data for the bub3 strain (AID 167); settings: S. cerevisiae bub3 mutant strain, active compounds read high; at 50.0 µM unless noted
In short: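 Whole-cell yeast assay. The mutant strain was incubated with compounds, and growth inhibition was determined by comparison with vehicle-treated cells.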

[6] = NCI Yeast Anticancer Drug Screen. Data for the mlh1 rad18 strain (AID 175); settings: S. cerevisiae mlh1 rad18 strain growth inhibition, active compounds read high; at 50.0 µM unless noted
In short: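 Genetically defined yeast (DNA repair-deficient) exposed to compounds; growth inhibition determined relative to vehicle.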

Compound | growth inhibition [1] | growth inhibition [2] | growth inhibition [3] | growth inhibition [4] | growth inhibition [5] | growth inhibition [6]
ONc1ccc2c(c1)C1C(C3C2C2(Cl)C(Cl)=C(Cl)C3(Cl)C2(Cl)Cl)C2(Cl)C(Cl)=C(Cl)C1(Cl)C2(Cl)Cl (stereo unspecified) | 35.8% | 13.6% | 7.55% | 19.6% | 24.9% | 24.6%
CSC(=S)N/N=C(\C)c1cccs1 | 7.05% | 1.85% | 4.75% | -50.9% | -47.5% | 10.8%
CC(=O)Oc1cccc2c1C(=O)c1c(OC(C)=O)cc(C)cc1C2=O | 10.8% | 5.35% | 1.85% | -0.85% | -41% | -15.6%
CC(C)(C)NC(=O)C(Br)c1ccccc1 (stereo unspecified) | 0.05% | 23.1% | 33.8% | -2.25% | 54.1% | 16%
COC(=O)CCC(NC(=S)N/N=C(\C)c1ccco1)C(=O)OC (stereo unspecified) | -18.1% | -20.8% | 0.25% | 26.6% | -5.2% | -16.3%
OC1CC2CCCCC2CC1(O)c1ccc(OCc2ccccc2)c(OCc2ccccc2)c1 (stereo unspecified) | 16.6% | -9.55% | -19% | 14.8% | 3.4% | -5.2%
C/C(CCC(CC(=O)O)C(C)C)=N\NC(N)=O (stereo unspecified) | -5.85% | 1.8% | -6.65% | -35.9% | -27.4% | 4.65%
COC(C)(/C(C)=N/O)c1ccc(-c2ccccc2)cc1 (stereo unspecified) | 7.85% | -7.95% | 2.8% | -0.65% | 16.6% | 19.7%
Clc1ccccc1Nc1nc(Nc2ccccc2Cl)nc(Nc2ccccc2Cl)n1 | 21.1% | 19.4% | 21.6% | 37.9% | 7.3% | 5.95%
CCCCCC(=O)CC(=O)C(CC)CC | 16.4% | 12.9% | -1.55% | 1.35% | 6.5% | 12.9%
C=CCN(CC=C)C(=O)Nc1cccc(C)c1 | -27.2% | -43.9% | 1.3% | -3.15% | -2.6% | -21%
COc1ccc(/C=N/NS(=O)(=O)c2ccc(NC(C)=O)cc2)cc1 | -15.2% | -30.1% | 16.4% | 22.8% | -21.8% | -9.15%
CC(C)N(C(C)C)S(=O)(=O)c1ccccc1C(O)(c1ccccc1)c1ccccc1 | 47.5% | -1.15% | 39.4% | -7.35% | -0.95% | 5.9%
CCOc1ccc2nc(NC(=O)C(=O)C(c3cnc4ccccc4n3)[N+](=O)[O-])sc2c1 (stereo unspecified) | 23.6% | -13.4% | 24.4% | 8.95% | -22.4% | 13.8%
NC(CCO)P(=O)(O)O (stereo unspecified) | 13.3% | -6.05% | -20.2% | -55.7% | 2.05% | -4.6%
COc1ccccc1/C=C1\SC(=S)NC1=O | -44.6% | -36.9% | -38.2% | -14.6% | -17.8% | -40.1%
N#CC1CCC[N-]C1.N#CC1CCC[N-]C1.[Cl][Pt+2][Cl] (stereo unspecified) | 50.6% | 4.75% | 32.4% | 21.1% | 4.3% | 42.4%
O=S(=O)(Nc1nccs1)c1ccc(NCc2c3ccccc3nc3cc(Cl)ccc23)cc1 | 13.3% | 3.15% | 9.75% | -6.65% | -0.2% | 25.8%
Cc1cc([N+](=O)[O-])ccc1P(=O)(O)O | 8.55% | 7.6% | 0% | -0.65% | -3.8% | -7.95%
Nc1ncnc2c1ncn2C1OC(C(O)CO)C(O)C1O (stereo unspecified) | -0.65% and -17.4% | -1.4% and -71.8% | -4.2% and -6.85% | -81.3% and 10.2% | 1.15% and 16.4% | -16.1% and -31.6%
O=[N+]([O-])c1cccc(/C=C/c2ccnc3ccccc23)c1 | 10.2% | -13.1% | 2.95% | 5.65% | 19.4% | 4.15%

Compound | growth inhibition [1] | growth inhibition [2] | growth inhibition [3] | growth inhibition [4] | growth inhibition [5] | growth inhibition [6]
COC(=O)C1CCCCCCCCCCC12SCCCS2 (stereo unspecified) | -32.5% | -11.4% | -17.5% | 16.2% | -5.7% | -30%
CCOC(=O)/C(C#N)=C/c1ccc(C)cc1 | 10.4% | 15.8% | 11.2% | 6.15% | 22.3% | 22.9%
COC1CCC(/C=C(\C#N)C2CCC(C)CC2)CC1 (stereo unspecified) | 18.3% | 22.1% | 43.9% | 12.1% | 30.2% | 30.6%
COC1CCC(=O)N1CN(C(C)=O)c1ccc(C)cc1 (stereo unspecified) | 10.4% | 9.1% | -25.2% | 28.4% | 3.75% | -28.1%
CC(=O)c1c(Cl)nnc(-c2ccccc2)c1-c1ccccc1 | -9% | 0.05% | -9.2% | -21.9% | -11.7% | -12.3%
CCCCC(CC)C(O)P(=O)(O)O (stereo unspecified) | -9.2% | -15.1% | -9.75% | -14.3% | 2.8% | 0.45%
COC(=O)c1ccccc1NC(=O)Cc1ccccc1 | -0.5% | -27.1% | 15.9% | -5.65% | 37.2% | -15.7%
Nc1ccc2c(O)cc(S(=O)(=O)O)cc2c1 | 39% and 26.9% | 5.1% and 0.25% | 4.5% and -20.9% | -29.1% and -73% | 19.6% and 4.85% | 3.7% and 10.4%
O=C(/C=C/c1ccc(-c2ccccc2)cc1)c1ccccc1 | -16.7% | -24.8% | 7.75% | -3.3% | -20.6% | -17.6%
CCN(CC)C(=S)Oc1cc(Cl)c(Cl)cc1Cl | -5.45% | 3.8% | -5.2% | -2.55% | 18.7% | 21.2%
O=[n+]1c2c(n([O-])c3ccccc31)CCCCCCCCCC2 | -52.6% | -1.95% | 7.15% | -35.2% | 0.95% | 7.9%
c1cncc(C2c3[nH]c4ccccc4c3CCN2CCCN2CCCCC2)c1 (stereo unspecified) | -5.2% | -36.7% | 2.3% | 10.7% | -9.55% | -0.5%
Cc1ccc(/C=C2\NC(=S)NC2=O)cc1 | -0.15% | -18.9% | -1.9% | -21.4% | -23.4% | -41.4%
Nc1nccs1 | -0.45% | -0.65% | 4.75% | 9.4% | -3.15% | 25.7%
O=C1c2ccccc2C(=O)N1/N=[N+](\[O-])c1ccccc1 | 3.55% | 0.3% | 17.2% | 7.3% | 25.3% | 40.8%
Nc1cccc2c1nc(NCCO)c1ccccc12 | 23.8% | 3.5% | -15.6% | -4.5% | 10.7% | 49.1%
CC1(c2ccccc2)CC/C(=C/c2ccccc2)C1=O (stereo unspecified) | -5.4% | 10.1% | 25.9% | -43.5% | 33.3% | 18.3%
CN(C)CCOC(=O)C1C2CC3OC(=O)C1C3C2 (stereo unspecified) | -2.4% | -13.6% | 17.5% | -5% | 7.25% | -19.4%
CCCCCCCCCCCCC(=O)N1CCOCC1 | 99.5% (active) | 99.7% (active) | 99.8% (active) | 99.5% (active) | 99.6% (active) | 99.5% (active)
CCOC(=O)c1ccc(O)c(NC(C)=O)c1 | -11.7% | 18.1% | 0.15% | -42.5% | 10% | -7.15%
